Source: PubChem
CYP2C9 inhib – inhibitors of human CYP2C9. 96,000 compounds, 20% hits. P11712. inhibition, % at 5 µM. CYP2C9 Supersomes, luciferin-H conversion, luminescence;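 active means blocking of liver enzyme CYP2C9 beyond about 50% at 5 µM, limit read from the data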
CYP2C19 inh – human CYP2C19 inhibition. P33261. CYP2C19 Supersomes, luciferin-H EGE luminescence, 30 min. inhibition, % at 5 µM. 96,000 compounds, 21% hits;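 active means CYP2C19 inhibition above a set limit at 5 µM in the primary screen, cut at about 50% in these data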
Target sequence (P33261 whole entry, looked up): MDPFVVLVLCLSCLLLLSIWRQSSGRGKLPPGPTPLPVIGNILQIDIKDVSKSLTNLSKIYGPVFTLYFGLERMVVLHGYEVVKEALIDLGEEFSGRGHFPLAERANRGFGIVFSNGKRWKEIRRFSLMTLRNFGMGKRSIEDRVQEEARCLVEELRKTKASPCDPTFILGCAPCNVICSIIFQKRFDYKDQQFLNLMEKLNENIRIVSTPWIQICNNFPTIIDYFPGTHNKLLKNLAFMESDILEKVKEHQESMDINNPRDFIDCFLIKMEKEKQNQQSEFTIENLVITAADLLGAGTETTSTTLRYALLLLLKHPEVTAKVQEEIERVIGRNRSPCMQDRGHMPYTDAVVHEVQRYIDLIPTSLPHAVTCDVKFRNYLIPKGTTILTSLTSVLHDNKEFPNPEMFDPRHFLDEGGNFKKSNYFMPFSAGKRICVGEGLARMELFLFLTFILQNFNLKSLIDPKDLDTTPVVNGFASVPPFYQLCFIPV
CYP2C19 act – increases human CYP2C19 enzyme activity; recombinant CYP2C19, luciferin-H EGE luminescence; stronger effect = higher value; 0 = fully inhibited enzyme, 1 = untreated enzyme; activation factor at 5 µM; 96,000 tested, under 10 active; AID 1025;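 active means activation factor of at least 2 at 5 µM in the primary screen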
PostGolgi yeast – growth inhibition of a yeast mutant, post-Golgi transport screen | post-Golgi transport phenotypic cell assay | inhibition, % at 10 µM | 98,000 compounds, 0.9% hits | AID 739;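 further: yeast cells grown in 1536-well plates; yeast grown about 18 h at 30C before absorbance read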
CYP2C9 activ – CYP2C9 (human) activation | P11712 | activation factor at 5 µM | recombinant CYP2C9, luciferin-H conversion, luminescence; stronger effect = higher value; factor 1 = untreated enzyme, 0 = blocked | AID 1024 | 96,000 compounds, 1.4% hits;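 active means activation factor of 2 or more for CYP2C9 at a 5 µM dose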
PostGolgi ctrl – growth of the yeast control strain, post-Golgi counter-screen; efflux-deficient yeast background strain, growth absorbance A615, 16 h; inhibition, % at 10 µM; 98,000 compounds, 5% hits; AID 738
Each line names hits and unclear results; the compound was inactive in the other large screens. Shown are actives, neighbours in structure and some others; about 32% of the full set was active somewhere. Unless noted, no stated cut-off is given here; in the data, active means inhibition above about 30%; inactive means the rest.

CN1C(=O)N(c2ccccc2)C(Nc2nncs2)C1(C)C (stereo unspecified)	none
CCOc1[nH]n(-c2ccccc2)c(=O)c1C=Nc1ccc(Cl)cc1	none
CCOC(=O)C1CCN(C(c2cccc(OC)c2)c2sc3nc(C)nn3c2O)CC1 (stereo unspecified)	CYP2C19 inh 87
CC(C)OC(=O)CSc1ncnc2c1cnn2Cc1ccccc1	none
CCOc1ccc(-c2nnc(SCC(=O)N(CC)CC)n2N)cc1	CYP2C9 activ 2.1
Cn1c(NC(=O)c2ccco2)cc(=O)n(C)c1=O	none
COCc1nnc(SCC(=O)NCc2ccccc2)n1-c1ccccc1	none
CCCCNC(=S)NNC(=O)c1csc2c1CCC(C)C2 (stereo unspecified)	none
CCOC(=O)CSC1=C(C#N)C(c2ccccc2)C(C(C)=O)=C(C)N1 (stereo unspecified)	CYP2C9 inhib 58.7, CYP2C19 inh 57.5
O=C(NCCN1CCN(c2ccccc2F)CC1)C1CCCN(S(=O)(=O)c2cnc[nH]2)C1 (stereo unspecified)	none
CCOC(=O)C1=C(C)NC(C)=C(C(=O)OCC)C1C(=O)OC1CCOC1=O (stereo unspecified)	none
COc1ccc(Cc2nnc(NC(=O)CSc3ccc(C)cc3)s2)cc1OC	none
Cc1nnc(SCC(=O)Nc2nsc(-c3ccc(Cl)cc3)n2)s1	none
CCn1c(SC(C)C(=O)O)nc2sc3c(c2c1=O)CCC3 (stereo unspecified)	CYP2C9 inhib 74
CCOC(=O)c1sc(NC(=O)CSc2nnnn2-c2ccc(C)cc2C)nc1C	none
CCOC(=O)C1CCN(C(=O)Cc2ccc(OC)c(OC)c2)CC1	none
CC1(C)CC(=O)C2=C(C1)N(Cc1cccnc1)C(=O)C2(NC(=O)c1cccnc1)C(F)(F)F (stereo unspecified)	none
COc1ccc(CCN2CC34C=CC(O3)C(C(=O)NCc3ccccc3)C4C2=O)cc1OC (stereo unspecified)	none
Cc1ccc(S(=O)(=O)CCc2nnc(NC(=O)COc3cccc(C)c3)s2)cc1	none
Cc1nn(-c2ccc(Cl)cc2)c(N)c1C(O)(CSc1nccn1C)C(F)(F)F (stereo unspecified)	CYP2C9 inhib 87, CYP2C19 inh 75
CC1CCN(C(=O)CSc2nnc(-c3cc4ccccc4cc3O)n2Cc2ccco2)CC1	CYP2C9 inhib 74, CYP2C19 inh 67, PostGolgi ctrl 39
O=C(Cc1ccccc1)NCCc1cccc(Cl)c1	CYP2C19 inh 71
CCCCN=c1scc(-c2ccc3c(c2)NC(=O)CO3)n1N=C1CCCC1	PostGolgi ctrl 65
Cn1c(SCC(=O)N2CCCCC2)nc2cccnc21	none
CCC(=O)N1CCN(c2ccccc2NC(=O)COc2cccc(C)c2)CC1	CYP2C9 inhib 57.8
CCN(C(=O)CSc1nc2ccccc2n1CCc1ccccc1)C1CCS(=O)(=O)C1 (stereo unspecified)	CYP2C19 inh 66.8
O=C(NC1CCCC1)C(c1ccsc1)N(Cc1ccco1)C(=O)Cc1cccs1 (stereo unspecified)	none
CC(C)(C)C(=O)OCCn1c(=O)c2cc3c(=O)n(CCOC(=O)C(C)(C)C)c(=O)c3cc2c1=O	none
CCOC(=O)c1c(NC(=O)CSc2nnc(C)s2)sc2c1CCCCC2	CYP2C9 inhib 55
O=C(COc1ccccc1-c1ccccc1)Nc1ccc(S(=O)(=O)NCc2ccco2)cc1	none
COc1ccc(CCNC(=S)Nc2ccccc2C)cc1	none
COC(=O)c1sc(NC(=O)C(C)C)c(C(=O)OC)c1C	CYP2C19 inh 53
COc1ccc(S(=O)(=O)N(C)CC(=O)NC2CCCCC2)cc1Cl	CYP2C19 inh 52.9, CYP2C9 activ 2.4
N#CC1(c2ccccc2)CCC(=NO)CC1 (stereo unspecified)	none
COc1ccccc1-c1c(C#N)c(SCC(=O)N2CCCC2)nc(C)c1C(N)=O	none
Cc1cccc2cc(C#N)c(NCCCn3ccnc3)nc12	CYP2C9 inhib 98, CYP2C19 inh 98, PostGolgi yeast 40
COc1ccc(CN(C(=O)c2ccc(-c3ccccc3)[nH]2)C(C(=O)NCC2CCCO2)c2ccc(C)o2)cc1 (stereo unspecified)	CYP2C19 inh 58.2
COc1cccc(-c2ccc(=O)n(CC(=O)Nc3ccc(C(=O)N4CCCC4)cc3)n2)c1	CYP2C19 inh 54.9
Cc1ccc(NC(=O)CSc2nc3c(c(=O)[nH]2)CCC3)cc1C	CYP2C9 inhib 51
O=C(CSc1c2c(nc3cc(Cl)ccc13)CCCC2)NCc1ccco1	CYP2C9 inhib 88.5, CYP2C19 inh 98.5
CC(C)(C)c1ccc(-c2nnc(SCCC#N)n2C2CCCC2)cc1	PostGolgi ctrl 48
CSc1nc2ccccc2n1CC(=O)Nc1ccccc1	CYP2C9 inhib 79, CYP2C19 inh 93
CCOc1ccc(C2C(C#N)=C(N)SC(N)=C2C#N)cc1OCC	CYP2C9 inhib 83.9, CYP2C19 inh 57.9
C/C(=N\NC(=O)C1CC1c1ccccc1)c1cccc([N+](=O)[O-])c1 (stereo unspecified)	none
CCOc1ccccc1-c1nc(-c2ccc(NC(=O)Cc3ccc(OC)cc3)cc2)no1	CYP2C19 inh 55.8
c1csc(Cn2nnnc2CN2CCN(c3nc4ccccc4s3)CC2)c1	none
COc1cc(S(=O)(=O)N(C)C)ccc1Br	CYP2C9 activ 3.1
Cc1cc(OCc2nn[nH]n2)c2c(C)c(Cc3ccccc3)c(=O)oc2c1	CYP2C9 inhib 98.2, CYP2C19 inh 80.1, PostGolgi ctrl 32.0
COc1ccccc1NCCC(=O)OCC(=O)Nc1ccc(Cl)cn1	CYP2C19 inh 79.8
COc1cccc(CNS(=O)(=O)c2cc(Br)cc3c2N(C(C)=O)C(C)C3)c1 (stereo unspecified)	CYP2C19 inh 74, CYP2C9 activ 2.1
CCn1c(=O)c([N+](=O)[O-])c(NCCc2ccccc2)c2ccccc21	none
CC(C)OC(=O)CSc1nnc(Cc2ccccc2)n1C	none
